Screening data: PubChem BioAssay, several laboratories
A selection: hits, their analogues and other compounds. The true share with any hit is near 4.7%.
SKKanGAS inh: blocks kanamycin growth of S. pyogenes SKKanGAS strain; BacTiter-Glo, 6 h; inhibition, % at 7.5 µM; AID 1662; hit rate 1.3% among 300,000;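 active = mean replicate score, as percent of positive control median, at least 50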;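 note: strain carries kanamycin resistance gene driven by streptokinase promoter and grows in 40 µg/ml kanamycin; loss of luminescence reflects streptokinase promoter inhibition or plain growth inhibition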
PfHsp90 yeast 2: growth inhibition of yeast expressing Plasmodium Hsp90; S. cerevisiae expressing PfHsp90, BacTiter-Glo ATP, 48 h; yeast lacking PDR1 and PDR3 efflux regulators; hit rate 0.32% among 310,000; inhibition, % at 9.4 µM;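 active = every replicate shows inhibition above about 80%, whatever the replicate mean, limit read from the data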
TIM10 inh: TIM10 yeast growth inhibition; inhibition, % at 10 µM; S. cerevisiae TIM10 strain growth, BacTiter-Glo luminescence, 24 h; AID 463195; hit rate 1.4% among 330,000;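 active = inhibition of 40% or more at the single tested concentration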;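 note: wild-type TIM10 isogenic control strain grown at permissive 25 °C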
EBI2 antag: blocks human EBI2 receptor beta-arrestin signaling; AID 651636; hit rate 0.81% among 360,000; EBI2 beta-arrestin recruitment, luminescence, 7a,25-OHC stimulated; inhibition, % at 5 µM; in the data active = inhibition above about 38%;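 note: enzyme fragment complementation signal reports receptor beta-arrestin coupling in cells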
Target sequence (P32249 whole entry, looked up, the tested form may be a part): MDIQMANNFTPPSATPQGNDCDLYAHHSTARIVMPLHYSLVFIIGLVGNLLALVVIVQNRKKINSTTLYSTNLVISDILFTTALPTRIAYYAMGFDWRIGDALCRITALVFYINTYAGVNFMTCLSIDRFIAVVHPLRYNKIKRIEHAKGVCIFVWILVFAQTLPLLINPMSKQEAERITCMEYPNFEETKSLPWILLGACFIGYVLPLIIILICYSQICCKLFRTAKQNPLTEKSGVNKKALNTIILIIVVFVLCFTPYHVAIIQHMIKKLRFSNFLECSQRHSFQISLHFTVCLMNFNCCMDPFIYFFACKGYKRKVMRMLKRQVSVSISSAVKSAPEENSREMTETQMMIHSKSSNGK
tim10-1 inh: inhibits growth of tim10-1 mutant yeast; hit rate 2.2% among 330,000; AID 463190; S. cerevisiae tim10-1 ts strain growth, BacTiter-Glo, 24 h; inhibition, % at 20 µM;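 active = inhibition of at least 40%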;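 note: mutant grown at 25 °C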
tim23-1 inh: growth inhibitors of tim23-1 mutant yeast; S. cerevisiae tim23-1 growth, BacTiter-Glo luminescence, 24 h; inhibition, % at 20 µM; hit rate 1.3% among 330,000;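 active = growth inhibition of the mutant yeast at or above 50%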;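 note: temperature-sensitive mutant grown at 25 °C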
tim10-1 confirm: confirmation of tim10-1 mutant yeast growth inhibitors. shares compounds with tim10-1 inh. S. cerevisiae tim10-1 ts strain growth, BacTiter-Glo, 24 h. inhibition, % at 20 µM. hit rate 56% among 7,400;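 active = inhibition of yeast growth at or above a set limit in either of two repeat tests at 20 µM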;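 note: tim10-1 mutant grown at permissive 25 °C to find synthetic lethal compounds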
Numbers stand for hits; n = inactive; x = no result shown.

SMILES	SKKanGAS inh	PfHsp90 yeast 2	TIM10 inh	EBI2 antag	tim10-1 inh	tim23-1 inh	tim10-1 confirm
N/C(=N\OC(=O)COc1ccc2ccccc2c1Br)c1ccccn1	n	n	n	n	43	n	55
COc1ccccc1N=c1scc(-c2ccc3c(c2)NC(=O)CO3)n1CC1CCCO1 (stereo not drawn)	n	n	n	n	n	n	x
CCOC(=O)Cc1cc(-c2ccc(O)cc2)nc2ccc3ccccc3c12	n	n	n	n	41.8	n	n
Cc1cc(-c2ccc(C)c(S(=O)(=O)NCc3ccc(Br)cc3)c2)on1	n	n	n	n	43	n	n
COc1cccc(C(=O)COC(=O)CCC(=O)c2ccccc2)c1	n	n	n	n	n	n	x
C=CCNC(=S)NNC(=O)c1cccn(Cc2ccc(Cl)cc2Cl)c1=O	n	x	n	n	47	n	n
COc1ccc(C(=O)N/N=C\c2coc3ccc(C)cc3c2=O)cc1	n	n	n	n	n	n	x
CCCOc1cccc(-c2cc(C(=O)NNC(=S)NCC)c3ccccc3n2)c1	n	n	n	n	54.3	n	50.5
O=C(/C=C/c1ccc(Cl)cc1Cl)NCCSc1ccccc1	n	n	n	n	n	n	x
COc1ccc(/C=C2\Oc3cc(OCC(=O)N4CCC[C@H]4CO)ccc3C2=O)c(OC)c1	n	n	n	n	n	n	x
CCc1ccccc1OCC(=O)OCC(=O)N1CC(=O)Nc2ccccc21	n	n	n	n	n	n	x
Fc1cccc(Cl)c1CSc1ccc2nnc(-c3ccccn3)n2n1	n	n	n	n	40.4	n	30.8
COc1ccccc1CC(Cc1nc2ccccc2[nH]1)c1nc2ccccc2[nH]1 (stereo not drawn)	n	n	n	n	n	n	x
O=C(NCCCSc1ccccc1)c1cc(Br)ccc1O	n	94	n	n	46	n	n
Cc1cc(NC(=O)c2sccc2C)n(-c2nc3ccccc3[nH]2)n1	63	n	n	n	49	n	n
CC[n+]1ccccc1/C=C1\Sc2ccc(C)cc2N1C	n	n	n	n	41.2	n	n
O=C(CC[C@H]1O[C@@H](n2ccc(=O)[nH]c2=O)[C@H](O)[C@@H]1O)NCC1CCCO1 (stereo partly drawn)	x	x	x	n	x	x	x
Cc1cc(N2CCOCC2)nc2ccc(NC(=S)NCCC(C)C)cc12	n	n	n	n	43.7	n	28.5
Cc1ccc2nc(N3CCN(c4cccc(C)c4C)CC3)c3nnnn3c2c1	n	n	n	n	n	n	x
Cc1ccc(NS(=O)(=O)c2ccc(-c3cnc(C4CC4)o3)cc2)cc1	n	n	n	n	40.4	n	n
CC(C)OC(=O)/C(C#N)=C/c1c[nH]c2ccccc12	n	n	n	n	42	n	n
Cc1ccc2cc(C)c(SCC(=O)Nc3cc(C)on3)nc2c1	n	n	n	n	n	n	x
O=C(c1ccc(Sc2cccc(Cl)c2)c([N+](=O)[O-])c1)N1CCN(c2ccccn2)CC1	n	x	n	n	41	n	n
CN(/N=C/c1ccc(-c2ccc([N+](=O)[O-])cc2)o1)c1ccccc1	n	n	n	n	n	n	x
FC(F)(F)c1nc2ccccc2c2nc3ccccc3n12	n	n	n	n	41	n	n
SMILES	SKKanGAS inh	PfHsp90 yeast 2	TIM10 inh	EBI2 antag	tim10-1 inh	tim23-1 inh	tim10-1 confirm
O=C(NCC(c1ccco1)N1CCN(c2ccccc2)CC1)OCc1ccccc1 (stereo not drawn)	n	n	n	n	41	n	n
CC(C)OCCCn1c(-c2ccc(Br)cc2)c[nH]c1=S	n	n	n	n	42.8	n	n
CC(C)N(C(C)C)S(=O)(=O)c1ccc(N2CCc3ccccc3C2)nc1	n	n	n	n	n	n	x
COc1ccc(-c2sc3ccc(N4CCOCC4)cc3c2C#CCO)cc1	x	n	n	n	n	n	x
CCOc1cc(CNC(=O)CCCn2c(=O)c3cccn3c3cccnc32)cc(OCC)c1OCC	n	n	n	n	n	n	x
Cc1ccc(N=Nc2c(O)n(CN3CCOCC3)c3ccccc23)cc1	n	x	n	n	43.7	n	32.5
